PubChem BioAssay (Tox21)
Where “and” joins values, the source holds several entries; their conditions need not be identical. Identical values can stand only once. Results filed as inconclusive are left out. The source holds several records for some structures; these can differ, active in one and inactive in another. Calls of active or inactive are those of the source. The call rests on the fitted dose curve; in most records, active means well fitted curve in the direction sought with a large enough effect in the repeat runs; inconclusive means weak or mixed curves; inactive means no such curve, though single readings can be large; an effect the other way counts as inactive or inconclusive.

Key:
[1] = qHTS RealTime-Glo MT Cell Viability Assay in HepG2 cells - 40 hour (AID 1224870); conditions: RealTime-Glo luminescence; series mostly up to 76.8 µM; further: nearly all actives have a fitted effect of over 50% in size
Summary of the method: (§1)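 Real-time viability: cells seeded at 600 per well together with NanoLuc and cell-permeant prosubstrate, compounds added after 5 h incubation. Luminescence tracked at 0, 8, 16, 24, 32 and 40 h of exposure.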

[2] = A CellTox Green Cytotoxicity Assay to monitor cytotoxicity in HEK293 cells - 40 hour (AID 1224871); conditions: CellTox Green fluorescence; series mostly up to 76.8 µM; further: nearly all actives have a fitted effect of over 45% in size; further: potency means the concentration at half of the fitted maximal effect
Summary of the method: (§2)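 Each value comes from one timepoint of a single continuous run in which HEK293 cells with CellTox Green were exposed to compound for up to 40 h at 37 C, dye fluorescence rising with cell death.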

[3] = qHTS RealTime-Glo MT Cell Viability Assay in HEK293 cells - 16 hour (AID 1224872); conditions: RealTime-Glo luminescence; series mostly up to 76.8 µM; further: top concentration of the series differs between compounds; nearly all actives have a fitted effect of over 50% in size
Summary of the method: (§3)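 Assay medium contained NanoLuc luciferase plus cell-permeant prosubstrate, added with HEK293 cells at 600 cells/well. After 5 h at 37 C/5% CO2 compounds were added; plates stayed at 37 C for 40 h with serial luminescence reads.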

[4] = qHTS RealTime-Glo MT Cell Viability Assay in HepG2 cells - 8 hour (AID 1224873); conditions: RealTime-Glo luminescence; series mostly up to 76.8 µM; further: nearly all actives have a fitted effect of over 55% in size
Summary of the method: as §1

[5] = qHTS RealTime-Glo MT Cell Viability Assay in HEK293 cells - 40 hour (AID 1224874); conditions: RealTime-Glo luminescence; max response: stronger effect = lower value; further: nearly all actives have a fitted effect of over 50% in size; further: potency means the concentration at half of the fitted maximal effect
Summary of the method: (§4)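 qHTS format; HEK293 cells with NanoLuc/prosubstrate reagent, 37 C/5% CO2 for 5 h pre-dosing; compounds 23 nL in DMSO; luminescence at each time point reflects viable cells.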

[6] = qHTS RealTime-Glo MT Cell Viability Assay in HepG2 cells - 32 hour (AID 1224877); conditions: RealTime-Glo luminescence; series mostly up to 76.8 µM; further: nearly all actives have a fitted effect of over 55% in size
Summary of the method: (§5)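 qHTS, HepG2, 600 cells/well, RealTime-Glo (NanoLuc + prosubstrate) added with cells; 5 h preincubation; DMSO compound addition; 37 C; luminescence at 0/8/16/24/32/40 h.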

[7] = A CellTox Green Cytotoxicity Assay to monitor cytotoxicity in HepG2 cells - 40 hour (AID 1224879); conditions: CellTox Green fluorescence; series mostly up to 76.8 µM; further: nearly all actives have a fitted effect of over 40% in size; further: potency means the concentration at half of the fitted maximal effect
Summary of the method: (§6)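 Continuous culture of HepG2 cells with a membrane-impermeant DNA dye; rising fluorescence marks dead cells. Compound exposure lasted up to 40 h at 37 C, with reads every 8 h from 0 h.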

[8] = A CellTox Green Cytotoxicity Assay to monitor cytotoxicity in HEK293 cells - 32 hour (AID 1224881); conditions: CellTox Green fluorescence; series mostly up to 76.8 µM; further: nearly all actives have a fitted effect of over 40% in size; further: potency means the concentration at half of the fitted maximal effect
Summary of the method: as §2

[9] = A CellTox Green Cytotoxicity Assay to monitor cytotoxicity in HepG2 cells - 0 hour (AID 1224882); conditions: CellTox Green fluorescence; series mostly up to 76.8 µM; further: nearly all actives have a fitted effect of over 35% in size; further: potency means the concentration at half of the fitted maximal effect
Summary of the method: as §6

[10] = A CellTox Green Cytotoxicity Assay to monitor cytotoxicity in HepG2 cells - 32 hour (AID 1224883); conditions: CellTox Green fluorescence; series mostly up to 76.8 µM; further: nearly all actives have a fitted effect of over 50% in size; further: potency means the concentration at half of the fitted maximal effect
Summary of the method: as §6

[11] = A CellTox Green Cytotoxicity Assay to monitor cytotoxicity in HEK293 cells - 8 hour (AID 1224884); conditions: CellTox Green fluorescence; series mostly up to 76.8 µM; further: nearly all actives have a fitted effect of over 35% in size; further: potency means the concentration at half of the fitted maximal effect
Summary of the method: as §2

[12] = qHTS RealTime-Glo MT Cell Viability Assay in HepG2 cells - 16 hour (AID 1224885); conditions: RealTime-Glo luminescence; series mostly up to 76.8 µM; further: nearly all actives have a fitted effect of over 50% in size
Summary of the method: as §5

[13] = qHTS RealTime-Glo MT Cell Viability Assay in HEK293 cells - 24 hour (AID 1224886); conditions: RealTime-Glo luminescence; series mostly up to 76.8 µM
Summary of the method: as §3

[14] = qHTS RealTime-Glo MT Cell Viability Assay in HEK293 cells - 8 hour (AID 1224887); conditions: RealTime-Glo luminescence; series mostly up to 76.8 µM; further: nearly all actives have a fitted effect of over 50% in size; further: potency means the concentration at half of the fitted maximal effect
Summary of the method: as §4

[15] = A CellTox Green Cytotoxicity Assay to monitor cytotoxicity in HEK293 cells - 16 hour (AID 1224888); conditions: CellTox Green fluorescence; series mostly up to 76.8 µM; further: nearly all actives have a fitted effect of over 35% in size; further: potency means the concentration at half of the fitted maximal effect
Summary of the method: as §2

[16] = qHTS RealTime-Glo MT Cell Viability Assay in HepG2 cells - 0 hour (AID 1224889); conditions: RealTime-Glo luminescence; series mostly up to 76.8 µM; further: nearly all actives have a fitted effect of over 50% in size
Summary of the method: as §5

[17] = A CellTox Green Cytotoxicity Assay to monitor cytotoxicity in HepG2 cells - 24 hour (AID 1224878); conditions: CellTox Green fluorescence; series mostly up to 76.8 µM; further: nearly all actives have a fitted effect of over 45% in size; further: potency means the concentration at half of the fitted maximal effect
Summary of the method: as §6

[18] = A CellTox Green Cytotoxicity Assay to monitor cytotoxicity in HEK293 cells - 24 hour (AID 1224875); conditions: CellTox Green fluorescence; series mostly up to 76.8 µM; further: nearly all actives have a fitted effect of over 45% in size
Summary of the method: as §2

[19] = A CellTox Green Cytotoxicity Assay to monitor cytotoxicity in HepG2 cells - 16 hour (AID 1224876); conditions: CellTox Green fluorescence; series mostly up to 76.8 µM; further: nearly all actives have a fitted effect of over 45% in size; further: potency means the concentration at half of the fitted maximal effect
Summary of the method: as §6

[20] = qHTS RealTime-Glo MT Cell Viability Assay in HEK293 cells - 0 hour (AID 1224880); conditions: RealTime-Glo luminescence; series mostly up to 76.8 µM
Summary of the method: as §4
On the % scale 0 is the no-effect control and ±100 the full control effect.

CNC(=O)N(C)c1nnc(C(C)(C)C)s1
inactive: Potency [1] | Potency [2] | Potency [3] | Potency [4] | max response [5] -13.1% and 0.0487% | Potency [6] | Potency [7] | Potency [8] | Potency [9] | Potency [10] | Potency [11] | Potency [12] | Potency [13] | Potency [14] | Potency [15] | Potency [16]

CC(C)(C)c1ccccc1O
active: Potency [2] 39.4 µM | Potency [17] 49.5 µM | Potency [7] 49.5 µM and 49 µM | Potency [10] 49.5 µM
44.2 µM (active) and inactive: Potency [8]
inactive: Potency [1] | Potency [3] | Potency [4] | max response [5] -18.3% and -0.927% | Potency [6] | Potency [9] | Potency [11] | Potency [12] | Potency [13] | Potency [14] | Potency [15] | Potency [16]

Cc1ccc(N)c(N)c1
inactive: Potency [1] | Potency [2] | Potency [4] | Potency [18] | Potency [19] | Potency [6] | Potency [17] | Potency [7] | Potency [20] | Potency [8] | Potency [9] | Potency [10] | Potency [11] | Potency [12] | Potency [14] | Potency [15] | Potency [16]

CCN(N=O)C(N)=O
inactive: Potency [1] | Potency [2] | Potency [3] | Potency [4] | max response [5] 4.37% and -1.44% | Potency [6] | Potency [17] | Potency [7] | Potency [8] | Potency [9] | Potency [10] | Potency [11] | Potency [12] | Potency [13] | Potency [14] | Potency [15] | Potency [16]

CN(C)c1ccc(C(=O)c2ccc(N(C)C)cc2)cc1
active: Potency [5] 3.47 µM | Potency [7] 5.44 µM and 1.95 µM | Potency [10] 12.2 µM
inactive: Potency [1] | Potency [2] | Potency [4] | Potency [18] | Potency [19] | Potency [6] | Potency [17] | Potency [20] | Potency [8] | Potency [9] | Potency [11] | Potency [12] | Potency [14] | Potency [15] | Potency [16]

C=CCN(CC=C)C(=O)C(Cl)Cl
inactive: Potency [1] | Potency [2] | Potency [3] | Potency [4] | max response [5] 8.06% and -1.16% | Potency [6] | Potency [17] | Potency [7] | Potency [20] | Potency [8] | Potency [9] | Potency [10] | Potency [11] | Potency [12] | Potency [13] | Potency [14] | Potency [15] | Potency [16]

c1ccc(N=Nc2ccccc2)cc1
inactive: Potency [1] | Potency [3] | Potency [4] | max response [5] -14.7% and -11.3% | Potency [19] | Potency [6] | Potency [17] | Potency [7] | Potency [9] | Potency [10] | Potency [11] | Potency [12] | Potency [13] | Potency [14] | Potency [15] | Potency [16]

Nc1ccc(Cl)cc1N
inactive: Potency [1] | Potency [4] | Potency [6] | Potency [20] | Potency [12] | Potency [16]
active: Potency [2] 21.9 µM | Potency [7] 10.2 µM and 21.9 µM | Potency [8] 21.9 µM | Potency [11] 24.5 µM | Potency [14] 40.4 µM | Potency [15] 24.5 µM
inactive and 21.9 µM (active): Potency [17]
inactive and 40.4 µM (active): Potency [19]
inactive and 23.2 µM (active): Potency [10]
inactive and 19.5 µM (active): Potency [9]
